Screens from PubChem BioAssay.
The sample as a whole holds a higher share of hits than the screen did.
miR-122 inh = raises miR-122 sensor activity in Huh7 cells | Huh7 psiCHECK-miR122 Renilla luciferase sensor, 48 h | activation, % at 12.5 µM | actives 0.14% (n = 340,000) | AID 623901;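 active = mean activation of 30% or more, with every replicate also reaching 30%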;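 note: higher luciferase signal means stronger suppression of miR-122 activity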
Of the large screens only hits and unclear results are named; the others gave an inactive call.

COc1ccccc1S(=O)(=O)N(C)C[C@H]1Oc2cc(/C=C/c3ccccc3)ccc2S(=O)(=O)N([C@@H](C)CO)C[C@@H]1C	none
O=C(NCCCN1CCN(Cc2ccccc2)CC1)c1nnc(Cc2c(F)cccc2Cl)o1	none
Cc1noc(C)c1NC(=O)N(C)C[C@H]1Oc2cc(C#CCC(C)C)ccc2S(=O)(=O)N([C@@H](C)CO)C[C@@H]1C	none
C/C=C/c1ccc2c(c1)O[C@H](CN(C)Cc1ccccc1)[C@@H](C)CN([C@@H](C)CO)S2(=O)=O	none
C[C@@H]1CN([C@H](C)CO)C(=O)c2cc(C#Cc3ccccn3)cnc2O[C@H]1CN(C)Cc1cccnc1	none
Cc1ccccc1-c1ccc2c(c1)O[C@@H](CN(C)C(=O)Nc1ccc(F)cc1)[C@@H](C)CN([C@@H](C)CO)S2(=O)=O	miR-122 inh 38
C[C@H]1CN([C@@H](C)CO)C(=O)c2cc(-c3ccc(C#N)cc3)cnc2O[C@@H]1CN(C)CC1CCOCC1	none
C[C@@H]1CN([C@@H](C)CO)S(=O)(=O)c2ccc(C#C[C@@H](C)O)cc2O[C@H]1CN(C)Cc1ccc(-c2ccccc2)cc1	miR-122 inh 41.2
Cc1cc(C)c(C)c(S(=O)(=O)NCc2ccncc2)c1C	none
C[C@H](CO)N1C[C@H](C)[C@H](CN(C)C(=O)C2CCCCC2)Oc2ncc(-c3ccccc3F)cc2C1=O	none
C[C@H](CO)N1C[C@H](C)[C@@H](CN(C)C(=O)Cc2ccncc2)Oc2ncc(C#Cc3ccccc3F)cc2C1=O	none
CO[C@H]1CN(C)C(=O)c2cc(NS(=O)(=O)c3ccccc3)ccc2OC[C@@H](C)N(C)C[C@H]1C	none
CCCNC(=O)N(C)C[C@@H]1Oc2ncc(C#CCC(C)C)cc2C(=O)N([C@H](C)CO)C[C@H]1C	none
COc1ccc(C#Cc2cnc3c(c2)C(=O)N([C@@H](C)CO)C[C@H](C)[C@@H](CN(C)CC2CCCC2)O3)cc1	none
C[C@@H]1CN([C@@H](C)CO)S(=O)(=O)c2ccc(C#Cc3ccc(F)cc3)cc2O[C@H]1CN(C)S(=O)(=O)c1cn(C)cn1	none
COc1ccc(CN(C)C[C@H]2Oc3c(NC(=O)NC4CCCCC4)cccc3C(=O)N([C@H](C)CO)C[C@@H]2C)cc1	none
C[C@H]1CN([C@@H](C)CO)S(=O)(=O)c2ccc(Br)cc2O[C@@H]1CN(C)C(=O)Nc1ccc2c(c1)OCO2	none
Cc1cc(C(C)(C)C)cc(S(=O)(=O)NCCc2ccncc2)c1C	miR-122 inh 44
COc1cccc(C#Cc2ccc3c(c2)O[C@@H](CN(C)S(=O)(=O)c2ccccc2F)[C@@H](C)CN([C@@H](C)CO)S3(=O)=O)c1	none
CNC[C@H]1Oc2cc(C#Cc3cccc(F)c3)ccc2S(=O)(=O)N([C@@H](C)CO)C[C@H]1C	none
CC(C)CC#Cc1cnc2c(c1)C(=O)N([C@H](C)CO)C[C@H](C)[C@H](CN(C)C(=O)C1CCCCC1)O2	none
CC(C)NC(=O)N(C)C[C@H]1Oc2cc(-c3ccccc3)ccc2S(=O)(=O)N([C@@H](C)CO)C[C@H]1C	none
C[C@@H]1CCCCO[C@@H](CN(C)CC2CCCCC2)[C@@H](C)CN([C@H](C)CO)C(=O)c2cc(NC(=O)CCC(F)(F)F)ccc2O1	none
COc1cccc(NC(=O)N(C)C[C@@H]2Oc3ncc(C#Cc4ccncc4)cc3C(=O)N([C@@H](C)CO)C[C@H]2C)c1	miR-122 inh 33
COCC(=O)N(C)C[C@@H]1Oc2cc(-c3cccc(F)c3)ccc2S(=O)(=O)N([C@H](C)CO)C[C@@H]1C	none
COc1ccccc1-c1ccc2c(c1)O[C@H](CN(C)C(=O)Nc1ccccc1)[C@@H](C)CN([C@@H](C)CO)S2(=O)=O	none
C[C@@H]1CN([C@@H](C)CO)C(=O)c2cc(-c3ccncc3)cnc2O[C@@H]1CN(C)C(=O)c1ccccc1F	none
C[C@@H]1CN([C@@H](C)CO)S(=O)(=O)c2ccc(C3=CCCCC3)cc2O[C@@H]1CN(C)C(=O)Nc1ccc2c(c1)OCO2	miR-122 inh 46.3
C[C@H](CO)N1C[C@H](C)[C@H](CN(C)S(=O)(=O)c2cccc(F)c2)Oc2ncc(-c3ccc(F)cc3)cc2C1=O	none
C[C@H](CO)N1C[C@H](C)[C@@H](CN(C)C(=O)c2ccccc2F)Oc2ncc(C#Cc3ccc(F)cc3)cc2C1=O	none
CCCNC(=O)Nc1ccc2c(c1)OC[C@@H](C)NC[C@H](C)[C@@H](OC)CN(C)C2=O	none
CCCNC(=O)Nc1ccc2c(c1)C(=O)N(C)[C@@H]1CC[C@H](CC(=O)NCC3CCCCC3)O[C@H]1CO2	miR-122 inh 33.3
Nc1cccc2nc3ccccc3cc12	miR-122 inh 51
C/C=C/c1ccc2c(c1)O[C@H](CN(C)C(=O)CC1CC1)[C@H](C)CN([C@@H](C)CO)S2(=O)=O	none
C[C@H]1CN([C@@H](C)CO)C(=O)c2cc(C#CC3(O)CCCC3)cnc2O[C@@H]1CN(C)Cc1ccncc1	none
C[C@@H]1CN([C@H](C)CO)C(=O)c2cc(C#Cc3cccnc3)cnc2O[C@@H]1CN(C)S(C)(=O)=O	none
COc1ccccc1C#Cc1ccc2c(c1)O[C@@H](CN(C)Cc1cncnc1)[C@@H](C)CN([C@@H](C)CO)S2(=O)=O	none
COc1ccccc1-c1cnc2c(c1)C(=O)N([C@H](C)CO)C[C@H](C)[C@@H](CN(C)C(=O)c1ccccc1)O2	none
CCOC(=O)CSc1nc2ccccc2c(=O)n1CC1CCC(C(=O)NCc2ccco2)CC1 (configuration not stated)	none
COCC#Cc1cnc2c(c1)C(=O)N([C@H](C)CO)C[C@@H](C)[C@@H](CN(C)Cc1ccccc1)O2	none
CCn1c(Cl)c(C=O)s/c1=N\S(=O)(=O)c1ccccc1	miR-122 inh 72.1
Cc1ccccc1-c1ccc2c(c1)O[C@H](CN(C)C(=O)Nc1ccccc1)[C@H](C)CN([C@H](C)CO)S2(=O)=O	none
COc1ccc(-c2cnc3c(c2)C(=O)N([C@H](C)CO)C[C@H](C)[C@@H](CN(C)Cc2ccccn2)O3)cc1	none
C[C@@H](O)C#Cc1ccc2c(c1)O[C@H](CN(C)C(=O)c1ccncc1)[C@@H](C)CN([C@@H](C)CO)S2(=O)=O	none
CNC[C@H]1Oc2cc(C#CCC3CCCC3)ccc2S(=O)(=O)N([C@@H](C)CO)C[C@@H]1C	none
CCCCNc1cc(C)nc(NCc2ccccc2)n1	miR-122 inh 41
C[C@H](CO)N1C[C@H](C)[C@H](CN(C)Cc2cccnc2)Oc2cc(-c3ccccc3)ccc2S1(=O)=O	none
C/C(=N\NC(=O)C(C)Oc1ccc([N+](=O)[O-])cc1)c1ccccn1 (configuration not stated)	miR-122 inh 32.0
CC(C)NC(=O)N(C)C[C@H]1Oc2ncc(C3=CCCCC3)cc2C(=O)N([C@@H](C)CO)C[C@H]1C	none
COc1cccc(NC(=O)N(C)C[C@H]2Oc3cc(-c4cccc(C(=O)N(C)C)c4)ccc3S(=O)(=O)N([C@H](C)CO)C[C@H]2C)c1	none
Cc1ccc(-c2cnc3c(c2)C(=O)N([C@@H](C)CO)C[C@H](C)[C@H](CN(C)C(=O)c2ccncc2)O3)cc1	none
C[C@@H]1CN([C@@H](C)CO)S(=O)(=O)c2ccc(C#Cc3ccccc3)cc2O[C@@H]1CN(C)C(=O)Nc1ccc2c(c1)OCO2	none
CCC(=O)Nc1ccc2c(c1)OC[C@H](C)N(Cc1ccccc1F)C[C@@H](C)[C@H](OC)CN(C)C2=O	none
